Experimental data from the supplement of paper PMC4466140.

Experiments:
Experiment in all cases: SPOT peptide array binding signal intensity (averaged, normalized) (arbitrary units (background-subtracted, floor 0; scale differs between SH3 domains)); higher = stronger binding of the SH3 domain to the peptide
AgAbp1 = target: AgAbp1
Method in brief: (§1)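 Binding signal refers to normalized, background-subtracted spot intensity averaged over replicates, expressed in arbitrary units that differ between domains. GST-fused SH3 domains from four yeast species were incubated at 10 μg/ml overnight at 4°C on cellulose membranes of synthetic 15-mer peptides with cysteines replaced by serines. Bound protein was detected with anti-GST antibody, an HRP anti-mouse secondary and luminol, and quantified with Genespotter.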

AgBbc1 = target: AgBbc1
Method in brief: as §1

AgBem1-D1 = target: AgBem1-D1
Method in brief: as §1

AgBzz1-D1 = target: AgBzz1-D1
Method in brief: as §1

AgBzz1-D2 = target: AgBzz1-D2
Method in brief: as §1

AgCyk3 = target: AgCyk3
Method in brief: as §1

AgFus1 = target: AgFus1
Method in brief: as §1

AgHof1 = target: AgHof1
Method in brief: as §1

AgHse1 = target: AgHse1
Method in brief: as §1

AgLsb1 = target: AgLsb1
Method in brief: as §1

AgLsb4 = target: AgLsb4
Method in brief: as §1

AgMyo5 = target: AgMyo5
Method in brief: as §1

AgNbp2 = target: AgNbp2
Method in brief: as §1

AgRvs167 = target: AgRvs167
Method in brief: as §1

AgSho1 = target: AgSho1
Method in brief: as §1

AgSla1-D1-D2 = target: AgSla1-D1-D2
Method in brief: as §1

AgSla1-D3 = target: AgSla1-D3
Method in brief: as §1

CaAbp1-D1 = target: CaAbp1-D1
Method in brief: as §1

CaAbp1-D2 = target: CaAbp1-D2
Method in brief: as §1

CaBbc1 = target: CaBbc1
Method in brief: as §1

CaBem1-D1 = target: CaBem1-D1
Method in brief: as §1

CaBzz1-D1 = target: CaBzz1-D1
Method in brief: as §1

CaBzz1-D2 = target: CaBzz1-D2
Method in brief: as §1

CaCyk3 = target: CaCyk3
Method in brief: as §1

CaFus1 = target: CaFus1
Method in brief: as §1

CaHof1 = target: CaHof1
Method in brief: as §1

CaHse1 = target: CaHse1
Method in brief: as §1

CaLsb1 = target: CaLsb1
Method in brief: as §1

CaLsb4 = target: CaLsb4
Method in brief: as §1

CaMyo5 = target: CaMyo5
Method in brief: as §1

CaNbp2 = target: CaNbp2
Method in brief: as §1

CaRvs167 = target: CaRvs167
Method in brief: as §1

CaRvs167-3 = target: CaRvs167-3
Method in brief: as §1

CaSho1 = target: CaSho1
Method in brief: as §1

CaSla1-D1-D2 = target: CaSla1-D1-D2
Method in brief: as §1

CaSla1-D3 = target: CaSla1-D3
Method in brief: as §1

ScAbp1 = target: ScAbp1
Method in brief: as §1

ScBbc1 = target: ScBbc1
Method in brief: as §1

ScBem1-D1 = target: ScBem1-D1
Method in brief: as §1

ScBzz1-D1 = target: ScBzz1-D1
Method in brief: as §1

ScBzz1-D2 = target: ScBzz1-D2
Method in brief: as §1

ScCyk3 = target: ScCyk3
Method in brief: as §1

ScFus1 = target: ScFus1
Method in brief: as §1

ScHof1 = target: ScHof1
Method in brief: as §1

ScHse1 = target: ScHse1
Method in brief: as §1

ScLsb1 = target: ScLsb1
Method in brief: as §1

ScLsb2 = target: ScLsb2
Method in brief: as §1

ScLsb3 = target: ScLsb3
Method in brief: as §1

ScLsb4 = target: ScLsb4
Method in brief: as §1

ScMyo3 = target: ScMyo3
Method in brief: as §1

ScMyo5 = target: ScMyo5
Method in brief: as §1

ScNbp2 = target: ScNbp2
Method in brief: as §1

ScPex13 = target: ScPex13
Method in brief: as §1

ScRvs167 = target: ScRvs167
Method in brief: as §1

ScSho1 = target: ScSho1
Method in brief: as §1

ScSla1-D1-D2 = target: ScSla1-D1-D2
Method in brief: as §1

ScSla1-D3 = target: ScSla1-D3
Method in brief: as §1

SpAbp1-D1 = target: SpAbp1-D1
Method in brief: as §1

SpBbc1 = target: SpBbc1
Method in brief: as §1

SpBzz1-D1 = target: SpBzz1-D1
Method in brief: as §1

SpBzz1-D2 = target: SpBzz1-D2
Method in brief: as §1

SpCyk3 = target: SpCyk3
Method in brief: as §1

SpHof1 = target: SpHof1
Method in brief: as §1

SpHof1-2 = target: SpHof1-2
Method in brief: as §1

SpHof1-3 = target: SpHof1-3
Method in brief: as §1

SpHse1 = target: SpHse1
Method in brief: as §1

SpLsb1 = target: SpLsb1
Method in brief: as §1

SpLsb4 = target: SpLsb4
Method in brief: as §1

SpMyo1 = target: SpMyo1
Method in brief: as §1

SpNbp2 = target: SpNbp2
Method in brief: as §1

SpPex13 = target: SpPex13
Method in brief: as §1

SpRvs167 = target: SpRvs167
Method in brief: as §1

SpSla1-D1-D2 = target: SpSla1-D1-D2
Method in brief: as §1

SpSla1-D3 = target: SpSla1-D3
Method in brief: as §1

Question: Which results are given for NTMKKRPAPPSLPSL?
Answer: SPOT peptide array binding signal intensity (AgAbp1): 93; SPOT peptide array binding signal intensity (AgBbc1): 21; SPOT peptide array binding signal intensity (AgBem1-D1): 405; SPOT peptide array binding signal intensity (AgBzz1-D1): 152; SPOT peptide array binding signal intensity (AgBzz1-D2): 240; SPOT peptide array binding signal intensity (AgCyk3): ≤ 0; SPOT peptide array binding signal intensity (AgFus1): 375; SPOT peptide array binding signal intensity (AgHof1): 286; SPOT peptide array binding signal intensity (AgHse1): 641; SPOT peptide array binding signal intensity (AgLsb1): 15.5; SPOT peptide array binding signal intensity (AgLsb4): 61.5; SPOT peptide array binding signal intensity (AgMyo5): 66.5; SPOT peptide array binding signal intensity (AgNbp2): 384; SPOT peptide array binding signal intensity (AgRvs167): 3.33; SPOT peptide array binding signal intensity (AgSho1): 496; SPOT peptide array binding signal intensity (AgSla1-D1-D2): 114; SPOT peptide array binding signal intensity (AgSla1-D3): 59.8; SPOT peptide array binding signal intensity (CaAbp1-D1): 1570; SPOT peptide array binding signal intensity (CaAbp1-D2): 892; SPOT peptide array binding signal intensity (CaBbc1): 151; SPOT peptide array binding signal intensity (CaBem1-D1): 279; SPOT peptide array binding signal intensity (CaBzz1-D1): 2650; SPOT peptide array binding signal intensity (CaBzz1-D2): 952; SPOT peptide array binding signal intensity (CaCyk3): 13.5; SPOT peptide array binding signal intensity (CaFus1): 1380; SPOT peptide array binding signal intensity (CaHof1): 0.5; SPOT peptide array binding signal intensity (CaHse1): 262; SPOT peptide array binding signal intensity (CaLsb1): 6; SPOT peptide array binding signal intensity (CaLsb4): 589; SPOT peptide array binding signal intensity (CaMyo5): 137; SPOT peptide array binding signal intensity (CaNbp2): 1280; SPOT peptide array binding signal intensity (CaRvs167): 89; SPOT peptide array binding signal intensity (CaRvs167-3): 1.25; SPOT peptide array binding signal intensity (CaSho1): 1700; SPOT peptide array binding signal intensity (CaSla1-D1-D2): 648; SPOT peptide array binding signal intensity (CaSla1-D3): 246; SPOT peptide array binding signal intensity (ScAbp1): 30; SPOT peptide array binding signal intensity (ScBbc1): 4.5; SPOT peptide array binding signal intensity (ScBem1-D1): 1; SPOT peptide array binding signal intensity (ScBzz1-D1): 134; SPOT peptide array binding signal intensity (ScBzz1-D2): 59; SPOT peptide array binding signal intensity (ScCyk3): 11; SPOT peptide array binding signal intensity (ScFus1): 457; SPOT peptide array binding signal intensity (ScHof1): 19.5; SPOT peptide array binding signal intensity (ScHse1): 1410; SPOT peptide array binding signal intensity (ScLsb1): 29.5; SPOT peptide array binding signal intensity (ScLsb2): ≤ 0; SPOT peptide array binding signal intensity (ScLsb3): 344; SPOT peptide array binding signal intensity (ScLsb4): 130; SPOT peptide array binding signal intensity (ScMyo3): 350; SPOT peptide array binding signal intensity (ScMyo5): 287; SPOT peptide array binding signal intensity (ScNbp2): 383; SPOT peptide array binding signal intensity (ScPex13): 310; SPOT peptide array binding signal intensity (ScRvs167): 64.5; SPOT peptide array binding signal intensity (ScSho1): 837; SPOT peptide array binding signal intensity (ScSla1-D1-D2): 234; SPOT peptide array binding signal intensity (ScSla1-D3): 521; SPOT peptide array binding signal intensity (SpAbp1-D1): 78.5; SPOT peptide array binding signal intensity (SpBbc1): 3; SPOT peptide array binding signal intensity (SpBzz1-D1): 1170; SPOT peptide array binding signal intensity (SpBzz1-D2): 257; SPOT peptide array binding signal intensity (SpCyk3): 2; SPOT peptide array binding signal intensity (SpHof1): 144; SPOT peptide array binding signal intensity (SpHof1-2): 41.8; SPOT peptide array binding signal intensity (SpHof1-3): 227; SPOT peptide array binding signal intensity (SpHse1): 602; SPOT peptide array binding signal intensity (SpLsb1): 12.2; SPOT peptide array binding signal intensity (SpLsb4): 788; SPOT peptide array binding signal intensity (SpMyo1): 196; SPOT peptide array binding signal intensity (SpNbp2): 308; SPOT peptide array binding signal intensity (SpPex13): 55; SPOT peptide array binding signal intensity (SpRvs167): 110; SPOT peptide array binding signal intensity (SpSla1-D1-D2): 15; SPOT peptide array binding signal intensity (SpSla1-D3): 156
